Values without a mark were called inactive. Results filed as inconclusive are left out. Active and inactive are the calls of the source. Unless noted, the call rests on the fitted dose curve; in most records, active means well fitted curve in the direction sought with a large enough effect; inconclusive means small, poorly fitted or top-dose-only effect, or another doubt; inactive means no such curve, though single readings can be large; an effect the other way counts as inactive or inconclusive.

Test [1] in a line: AP1 Signaling Pathway (AID 357; active means well fitted curve in either direction with a large enough effect, not every such curve was filed as active; further: on the % scale 0 is the no-effect control and ±100 the full control effect). As to conditions: ME-180 AP-1-bla reporter, EGF-induced, beta-lactamase ratio, 5 h; at 7.69 µM (top of the series) unless noted. In short, it runs like this: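 First, ME-180 AP-1-bla cells were cultured overnight at 37 °C in low-serum Opti-MEM. Next, titrated compounds with EC50 EGF were incubated 5 hours. Finally, CCF4 was added for 2.5 hours and the 460/530 nm ratio recorded.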

In test [2] the target is Cytochrome P450 1A2 (Homo sapiens) (UniProt P05177). The test can be described thus: p450-cyp1a2 (AID 410; calls by dose curve). A digest of the protocol:
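20nM CYP1A2 with 100uM Luciferin-ME (at Km) in 100mM KPO4; compound preincubated 10 min, NADPH regeneration added, 60 min at room temperature. Luciferin quantified by luminescence after detection reagent; normalized to 57 uM furafylline.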

A short description of test [3]: NFAT Signaling Pathway (AID 444; active means well fitted curve in either direction with a large enough effect, not every such curve was filed as active;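 further: carbachol stimulus at about its EC50 of 1 µM final; on the % scale 0 is the no-effect control and ±100 the full control effect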). Particulars: Jurkat NFAT-bla M1, carbachol, beta-lactamase ratio, 5 h; at 7.69 µM (top of the series) unless noted. A digest of the protocol:
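Jurkat cells carrying an NFAT-driven β-lactamase reporter and co-transfected muscarinic M1 receptor were treated with compound plus carbachol (1 uM final, an EC50 level) for 5 h at 37 °C. CCF4 loading followed for 1 h at RT; 460/530 nm ratio gave %activity.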

Test [4] in a line: Stat Signaling Pathway (AID 446; active means well fitted curve in either direction with a large enough effect, not every such curve was filed as active;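 further: ME-180 cervical cancer cells given 40 pM IL-6 alongside compound; SIE-controlled beta-lactamase reporter measured as 460/530 nm FRET emission ratio; on the % scale 0 is the no-effect control and ±100 the full control effect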). Particulars: ME-180 SIE beta-lactamase reporter, IL-6 stimulated, 5 h; at 7.69 µM (top of the series) unless noted. A digest of the protocol:
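Reporter line: ME-180 cervical carcinoma, SIE-beta-lactamase. Treatment: compound with 40 pM IL-6, 5 hrs, 37 C, in low-serum OPTI-MEM with 10 mM HEPES pH 7.3. Detection: 460/530 nm fluorescence.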

Test [5] has as its target Glucocorticoid receptor (Homo sapiens) (UniProt P04150). The test can be described thus: GR-GFP Redistribution (AID 450;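 active means compounds whose dose series gives a full or clear partial fitted curve of increased nuclear translocation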; further: potency means the concentration at half of the fitted maximal effect). Particulars: U2OS GR-GFP nuclear translocation, laser cytometry, 2 h.
The target is the same in test [6]. The test can be described thus: GR-EFC Redistribution (AID 451; calls by dose curve; further: potency means the concentration at half of the fitted maximal effect). As to conditions: CHO-K1 GR-EFC translocation, beta-gal luminescence, 2 h. In short, it runs like this: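 CHO-K1 cells stably expressing nuclear-localized β-gal enzyme acceptor and GR fused C-terminally to the enzyme donor fragment; ligand-driven nuclear translocation restores β-gal by complementation. Compounds titrated up to 46 uM final, 2 h at 37 °C; luminescence read.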

Test [7] deals with Mitogen-activated protein kinase 10 (Mus musculus) (UniProt Q61831). The test can be described thus: JNK3 AlphaScreen Assay (AID 530; active means well fitted curve in either direction with a large enough effect, not every such curve was filed as active;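 further: kinase came from lysate of stimulated human HepG2 cells; signal reports phosphorylation of biotinylated GST-cJun 1-79 at Ser73 with 10 µM ATP; on the % scale 0 is the no-effect control and ±100 the full control effect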). A digest of the protocol:
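Inhibitors reduce antibody binding to phosphorylated biotin-cJun, lowering AlphaScreen luminescence. Lysates from HepG2 cells pre-activated by IL-1beta plus TNF-alpha supplied JNK3; compounds were titrated.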
For orientation: Alpha assays give light when donor and acceptor beads are brought close together.

In test [8] the target is 3',5'-cyclic-AMP phosphodiesterase 4B (Homo sapiens) (UniProt Q07343). The experiment in a line: qHTS Assay for Inhibitors of PDE-IV (AID 607; active means well fitted activation curve with a large enough effect in the main read-out, with a control signal flat, not every such curve was filed as active; further: % of control where 0% means no effect). In short, it runs like this: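 Cell-based read-out of cAMP via a modified cyclic nucleotide-gated channel and membrane potential dye (535/590 nm) in HEK293 cells expressing PDE4 endogenously. Compounds tested up to 22.9 uM final; 100 uM RO 20-1724 reference.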
Chain of 3',5'-cyclic-AMP phosphodiesterase 4B (Homo sapiens) (Q07343 whole entry, looked up): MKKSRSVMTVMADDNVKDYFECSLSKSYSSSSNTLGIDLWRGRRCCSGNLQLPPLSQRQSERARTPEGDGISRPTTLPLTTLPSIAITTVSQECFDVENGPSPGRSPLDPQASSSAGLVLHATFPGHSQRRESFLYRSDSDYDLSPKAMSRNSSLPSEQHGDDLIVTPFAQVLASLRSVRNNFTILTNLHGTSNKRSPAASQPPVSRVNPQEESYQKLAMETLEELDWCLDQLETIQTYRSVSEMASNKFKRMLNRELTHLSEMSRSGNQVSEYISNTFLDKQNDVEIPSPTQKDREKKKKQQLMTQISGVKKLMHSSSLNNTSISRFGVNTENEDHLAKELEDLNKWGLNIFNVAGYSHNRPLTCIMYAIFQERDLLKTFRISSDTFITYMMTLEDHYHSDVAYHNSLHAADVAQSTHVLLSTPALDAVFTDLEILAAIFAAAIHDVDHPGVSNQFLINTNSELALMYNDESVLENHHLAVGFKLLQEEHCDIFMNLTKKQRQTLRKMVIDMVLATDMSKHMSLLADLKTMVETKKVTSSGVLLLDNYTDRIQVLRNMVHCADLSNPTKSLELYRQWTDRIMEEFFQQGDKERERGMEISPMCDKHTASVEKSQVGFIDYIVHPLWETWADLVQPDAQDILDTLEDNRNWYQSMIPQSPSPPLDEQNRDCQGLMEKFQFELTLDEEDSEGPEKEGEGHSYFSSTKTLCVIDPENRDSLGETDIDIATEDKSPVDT

Test [9] deals with Guanine nucleotide-binding protein G(i) subunit alpha-1 (Homo sapiens) (UniProt P63096). The experiment in a line: qHTS Assay for Inhibitors of RGS12 GoLoco Motif Activity (Green Fluorophore) (AID 879).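 Further: 0% = labeled peptide with Gαi1 and full inhibition = labeled peptide alone without protein; negative values mean loss of peptide binding seen as reduced polarization.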 In short, it runs like this:
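Fluorescence polarization assay: 50 nM Gαi1 with 10 nM FITC-labeled RGS12 GoLoco peptide in 10 mM Tris pH 7.5, 150 mM NaCl, 0.1 mM GDP, 0.05% NP40, 10 min at room temperature with compound.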
In general terms: qHTS replaces the single test concentration by a dilution series.

For test [10], the target named is Cytochrome P450 3A4 (Homo sapiens) (UniProt P08684). The experiment in a line: qHTS Assay for Activators of Cytochrome P450 3A4 (AID 885). Further: nearly all actives have a fitted effect of over 65% in size. A digest of the protocol:
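Signal was normalized against complete inhibition by 57 uM ketoconazole. The reaction used 20nM CYP3A4 with 25uM Luciferin-PPXE, 10-min compound preincubation and a 60-min NADPH-supported step at RT.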

The target of test [11] is Muscarinic acetylcholine receptor M1 (Rattus norvegicus) (UniProt P08482). The test can be described thus: qHTS Assay for Antagonists of Acetylcholine Muscarinic M1 Receptor: Measurement of IP-One Response (AID 944). Further: nearly all actives have a fitted effect of over 75% in size. A digest of the protocol: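 CHO cells stably expressing rat M1, pretreated 10 min with compound, then stimulated 30 min with carbachol at EC80 (200 nM) in LiCl-containing buffer pH 7.4; IP1 accumulation read by HTRF competition (665/620 nm).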
Chain of Muscarinic acetylcholine receptor M1 (Rattus norvegicus) (P08482 whole entry, looked up): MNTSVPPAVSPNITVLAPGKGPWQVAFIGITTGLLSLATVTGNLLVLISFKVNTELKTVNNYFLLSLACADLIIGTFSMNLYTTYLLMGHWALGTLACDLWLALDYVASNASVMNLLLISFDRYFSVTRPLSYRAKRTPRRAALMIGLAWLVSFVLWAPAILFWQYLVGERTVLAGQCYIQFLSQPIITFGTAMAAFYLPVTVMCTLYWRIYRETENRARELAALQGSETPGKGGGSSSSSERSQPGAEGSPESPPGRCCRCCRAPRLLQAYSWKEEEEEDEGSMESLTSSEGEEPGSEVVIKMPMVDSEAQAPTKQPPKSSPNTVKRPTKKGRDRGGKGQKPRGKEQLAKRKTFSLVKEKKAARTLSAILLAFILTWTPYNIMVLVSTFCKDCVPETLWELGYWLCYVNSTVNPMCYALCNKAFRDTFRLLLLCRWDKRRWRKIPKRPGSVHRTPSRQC

Test [12] has as its target Pyruvate kinase (Leishmania mexicana) (UniProt Q27686). The experiment in a line: qHTS Validation Assay for Inhibitors of Leishmania Mexicana Pyruvate Kinase (AID 945).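 Further: 0% = DMSO only neutral control wells.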 A digest of the protocol:
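qHTS eight-point titrations against 0.2 nM LmPYK (E451W) in imidazole buffer pH 7.2 with 0.5 mM PEP, 0.1 mM ADP; 1 h, room temperature. Readout: PKLight luminescence, normalized to neutral DMSO wells.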

The target in test [13] is Pyruvate kinase PKM (Homo sapiens) (UniProt P14618). The experiment in a line: qHTS Assay for Activators of Human Muscle Pyruvate Kinase (AID 954; active means well fitted curve in the direction sought with a large enough effect, not every such curve was filed as active;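 further: 0% = uninhibited enzyme and -100% = no enzyme or full thiadiazolimine inhibition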). In short, it runs like this:
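Human PKM2 activity is measured as ATP generation, detected by luciferase-coupled luminescence. The enzyme (0.1 nM) acts on 0.5 mM PEP and 0.1 mM ADP for 1 h at ambient temperature; data are normalized to uninhibited and full-inhibition wells.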

The target in test [14] is Alpha-galactosidase A (Homo sapiens) (UniProt P06280). The test can be described thus: Counterscreen for Glucocerebrosidase Inhibitors: qHTS Assay for Human alpha-Galactosidase at pH 4.5 (AID 992). Further: 0% is about no effect. A digest of the protocol: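 Quantitative HTS: compounds tested from 0.7 nM up to 77 uM against 2 nM enzyme with 80 uM 4-MU alpha-D-galactopyranoside. The 20 min room-temperature reaction is stopped with 1M NaOH/1M glycine, pH 10.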
Chain of Alpha-galactosidase A (Homo sapiens) (P06280 whole entry, looked up): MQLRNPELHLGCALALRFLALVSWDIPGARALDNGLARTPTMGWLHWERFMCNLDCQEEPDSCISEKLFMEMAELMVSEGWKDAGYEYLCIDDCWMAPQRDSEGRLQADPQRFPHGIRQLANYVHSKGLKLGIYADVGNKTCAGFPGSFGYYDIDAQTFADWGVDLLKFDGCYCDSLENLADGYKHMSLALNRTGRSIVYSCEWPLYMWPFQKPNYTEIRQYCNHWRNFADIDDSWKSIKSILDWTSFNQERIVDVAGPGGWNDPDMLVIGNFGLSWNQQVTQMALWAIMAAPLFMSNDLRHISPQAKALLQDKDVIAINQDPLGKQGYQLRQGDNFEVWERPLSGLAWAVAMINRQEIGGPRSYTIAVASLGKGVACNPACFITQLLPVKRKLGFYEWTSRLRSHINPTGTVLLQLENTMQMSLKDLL
On the technique in general: Counterscreens check selectivity or assay interference.

The target of test [15] is alpha-glucosidase (Oryza sativa, rice) (UniProt Q653V4). The experiment in a line: Counterscreen for Glucocerebrosidase Inhibitors: qHTS Assay for Rice alpha-Glucosidase at pH 5.0 (AID 997).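 Further: 0% = full activity with enzyme and -100% = basal without enzyme.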 In short, it runs like this: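 Rice alpha-glucosidase (4 nM final) with 400 uM 4-methylumbelliferyl-alpha-D-glucopyranoside in citrate buffer pH 5.0, 20 min at room temperature, stopped at pH 10; fluorescence 365/440 nm, compounds 0.7 nM–77 uM, AC50 from Hill fits.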

Test [16] can be described thus: qHTS Assay for Identification of Small Molecule Antagonists for NFkB Signaling Pathway (AID 895; active means well fitted inhibition curve with a large enough effect in the signal ratio, with a control signal flat, not every such curve was filed as active; the % refers to the signal ratio; further: on the % scale 0 is the no-effect control and ±100 the full control effect). In short, it runs like this:
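NFkB-bla ME-180 cervical carcinoma cells with beta-lactamase reporter under NFkB response element; compounds added, then TNF alpha at 10 pM final (EC50), 5 h at 37 C. LiveBLAzer substrate 2 h, room temperature; emission 460/530 nm at 405 nm excitation.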

Test [17] can be described thus: qHTS Assay for Identification of Small Molecule Agonists for Thrombopoietin (TPO) Signaling Pathway (AID 917). Further: on the % scale 0 is the no-effect control and ±100 the full control effect. In short, it runs like this: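 Murine Ba/F3 cells stably expressing human TPO receptor and a Glycoprotein IIb promoter–luciferase reporter were IL-3-starved overnight, then treated with compounds plus TPO (26 pM final, its EC50) for 24 hrs at 37 C; luminescence was read.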

Chain of Cytochrome P450 3A4 (Homo sapiens) (P08684 whole entry, looked up): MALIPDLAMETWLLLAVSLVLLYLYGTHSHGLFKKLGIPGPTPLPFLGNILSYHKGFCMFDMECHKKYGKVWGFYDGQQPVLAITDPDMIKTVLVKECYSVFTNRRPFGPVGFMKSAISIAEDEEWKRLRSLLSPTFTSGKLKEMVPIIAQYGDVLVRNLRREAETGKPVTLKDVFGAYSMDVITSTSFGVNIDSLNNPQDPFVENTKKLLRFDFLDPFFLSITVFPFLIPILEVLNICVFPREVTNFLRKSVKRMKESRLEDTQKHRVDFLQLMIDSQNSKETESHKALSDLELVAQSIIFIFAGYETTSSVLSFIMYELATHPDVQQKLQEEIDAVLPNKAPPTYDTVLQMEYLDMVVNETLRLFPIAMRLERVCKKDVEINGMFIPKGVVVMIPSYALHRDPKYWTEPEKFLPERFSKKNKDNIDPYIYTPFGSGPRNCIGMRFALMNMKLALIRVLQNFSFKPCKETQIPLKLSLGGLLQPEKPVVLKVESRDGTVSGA
Chain of Pyruvate kinase PKM (Homo sapiens) (P14618 whole entry, looked up): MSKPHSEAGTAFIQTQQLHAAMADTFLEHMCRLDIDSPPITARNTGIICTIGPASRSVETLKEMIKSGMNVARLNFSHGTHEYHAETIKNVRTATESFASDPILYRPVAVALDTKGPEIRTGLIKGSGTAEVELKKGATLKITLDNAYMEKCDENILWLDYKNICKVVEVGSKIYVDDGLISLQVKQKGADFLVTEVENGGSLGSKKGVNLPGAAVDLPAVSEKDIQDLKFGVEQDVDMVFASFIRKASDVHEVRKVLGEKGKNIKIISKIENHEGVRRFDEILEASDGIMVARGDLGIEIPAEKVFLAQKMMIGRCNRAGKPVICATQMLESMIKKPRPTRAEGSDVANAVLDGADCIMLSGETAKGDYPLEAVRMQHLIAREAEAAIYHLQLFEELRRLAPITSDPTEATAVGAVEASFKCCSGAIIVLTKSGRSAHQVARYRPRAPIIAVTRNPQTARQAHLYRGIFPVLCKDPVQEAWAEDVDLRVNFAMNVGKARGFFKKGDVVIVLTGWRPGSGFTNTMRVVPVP
Chain of Glucocorticoid receptor (Homo sapiens) (P04150 whole entry, looked up, the tested form may be a part): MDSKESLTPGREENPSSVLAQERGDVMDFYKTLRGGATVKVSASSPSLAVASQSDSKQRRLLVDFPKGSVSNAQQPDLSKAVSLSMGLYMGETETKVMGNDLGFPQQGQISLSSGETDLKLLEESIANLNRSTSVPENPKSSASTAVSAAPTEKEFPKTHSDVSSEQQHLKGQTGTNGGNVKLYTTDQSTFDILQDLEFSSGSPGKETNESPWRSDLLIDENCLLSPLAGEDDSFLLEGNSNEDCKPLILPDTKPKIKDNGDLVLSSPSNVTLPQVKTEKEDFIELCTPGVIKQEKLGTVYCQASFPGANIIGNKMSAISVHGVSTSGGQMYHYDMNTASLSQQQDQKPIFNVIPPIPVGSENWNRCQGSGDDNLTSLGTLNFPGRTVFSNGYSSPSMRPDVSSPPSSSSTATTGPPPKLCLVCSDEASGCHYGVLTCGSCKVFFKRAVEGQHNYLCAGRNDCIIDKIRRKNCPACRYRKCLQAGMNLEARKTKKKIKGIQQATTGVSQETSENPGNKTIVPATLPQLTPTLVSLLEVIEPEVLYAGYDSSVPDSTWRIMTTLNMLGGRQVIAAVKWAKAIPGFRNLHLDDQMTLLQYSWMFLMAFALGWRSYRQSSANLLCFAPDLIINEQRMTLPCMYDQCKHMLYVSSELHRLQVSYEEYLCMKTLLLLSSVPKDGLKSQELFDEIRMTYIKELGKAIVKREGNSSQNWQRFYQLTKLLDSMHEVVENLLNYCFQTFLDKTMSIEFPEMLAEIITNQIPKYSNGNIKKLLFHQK
Chain of Guanine nucleotide-binding protein G(i) subunit alpha-1 (Homo sapiens) (P63096 whole entry, looked up): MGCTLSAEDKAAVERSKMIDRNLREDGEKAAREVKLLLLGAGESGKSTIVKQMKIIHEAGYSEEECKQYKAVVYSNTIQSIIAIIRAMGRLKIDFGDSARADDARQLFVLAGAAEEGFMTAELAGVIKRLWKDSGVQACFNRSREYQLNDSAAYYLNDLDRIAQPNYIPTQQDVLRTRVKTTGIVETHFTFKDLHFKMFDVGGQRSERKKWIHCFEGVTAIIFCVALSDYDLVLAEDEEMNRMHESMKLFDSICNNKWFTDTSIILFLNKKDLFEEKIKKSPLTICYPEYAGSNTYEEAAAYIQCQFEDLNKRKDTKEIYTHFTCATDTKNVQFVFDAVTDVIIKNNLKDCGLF
Chain of Cytochrome P450 1A2 (Homo sapiens) (P05177 whole entry, looked up): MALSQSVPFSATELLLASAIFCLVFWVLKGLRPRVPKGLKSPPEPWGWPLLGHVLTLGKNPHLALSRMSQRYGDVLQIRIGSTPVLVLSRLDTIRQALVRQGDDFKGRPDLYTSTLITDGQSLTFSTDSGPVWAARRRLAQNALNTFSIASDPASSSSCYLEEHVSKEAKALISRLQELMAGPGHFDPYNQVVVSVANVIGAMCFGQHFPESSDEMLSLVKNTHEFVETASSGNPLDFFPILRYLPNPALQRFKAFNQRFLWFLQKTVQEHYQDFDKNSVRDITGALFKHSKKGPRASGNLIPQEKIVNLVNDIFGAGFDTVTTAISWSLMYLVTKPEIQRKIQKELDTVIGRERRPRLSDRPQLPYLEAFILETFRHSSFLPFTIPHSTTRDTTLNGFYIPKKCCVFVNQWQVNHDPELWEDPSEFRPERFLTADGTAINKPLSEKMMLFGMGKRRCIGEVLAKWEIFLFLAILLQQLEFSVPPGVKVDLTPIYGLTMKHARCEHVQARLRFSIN
Chain of Pyruvate kinase (Leishmania mexicana) (Q27686 2-499 E452W): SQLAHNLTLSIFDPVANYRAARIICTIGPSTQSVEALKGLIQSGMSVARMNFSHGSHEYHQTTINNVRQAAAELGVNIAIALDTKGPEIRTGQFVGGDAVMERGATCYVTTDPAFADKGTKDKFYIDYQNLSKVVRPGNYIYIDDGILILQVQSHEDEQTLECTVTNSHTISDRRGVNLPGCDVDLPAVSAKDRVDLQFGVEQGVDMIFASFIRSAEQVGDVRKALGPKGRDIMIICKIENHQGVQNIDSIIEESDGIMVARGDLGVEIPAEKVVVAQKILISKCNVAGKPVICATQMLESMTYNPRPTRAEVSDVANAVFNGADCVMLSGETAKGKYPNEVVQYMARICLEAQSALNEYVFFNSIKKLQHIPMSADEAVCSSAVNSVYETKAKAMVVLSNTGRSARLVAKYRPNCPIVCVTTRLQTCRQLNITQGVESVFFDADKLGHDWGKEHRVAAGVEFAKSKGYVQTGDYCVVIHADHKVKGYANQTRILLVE

As to `Oc1ccc([C@@H]2CNCc3sccc32)cc1O`, the values for the activity change, negative = inhibition in [1] and in [3] were -15.6% [at 38 µM] and 8.54% [at 38 µM], respectively. For the same molecule, the Potency entry in test [2], in test [7], in test [8], in test [10], in [11] and in test [15] was “inactive” each time. Also, the activity, negative = inhibition in test [4] is 5.59% [at 38 µM]. Further, the Potency in test [5] and in test [6] was greater than 46 µM each time. The molecule was classed as inactive in test [9], in test [12], in test [13] and in [14].
For `OC[C@@H]1NC[C@@H](O)[C@@H](O)[C@H]1O`, the activity change, negative = inhibition in test [1] was 0.931% [at 38 µM]; in test [3] it was 1.96% [at 38 µM]. For the same molecule, the Potency entry in [2], in test [7], in test [8], in test [16] and in test [11] was “inactive” each time. Besides, the activity, negative = inhibition in test [4] was -28.2% [at 38 µM]. The Potency in [5] and in [6] was greater than 46 µM throughout. Moreover, the molecule was classed as inactive in test [9], in [13] and in test [14].
As to `N.N.N.N.N.N.N.N.N.N.N.N.N.N.O.O.[Ru].[Ru].[Ru]`, the values for the activity change, negative = inhibition in test [1] and in test [3] were 17.6% [at 38 µM] and -5.33% [at 38 µM], respectively. Moreover, the Potency entry in test [2], in test [7], in test [8], in test [10], in test [11] and in test [15] was “inactive” in each case. In addition, the activity, negative = inhibition in [4] was -27% [at 38 µM]. In addition, the Potency in test [5] and in [6] was greater than 46 µM in each case. The result in [9], in test [17], in test [13] and in test [14] was inactive.
For the molecule `Nc1nc2c(nc(Br)n2[C@@H]2O[C@H]3COP(=O)(O)O[C@@H]3[C@H]2O)c(=O)[nH]1`, the activity change, negative = inhibition in test [1] is 8.86% [at 38 µM]; in test [3] it was -0.742% [at 38 µM]. Besides, the Potency entry in test [2], in [7], in [8], in test [11] and in test [15] was “inactive” throughout. Besides, the activity, negative = inhibition in test [4] is -10.7% [at 38 µM]. Also, the Potency in test [5] was 12.1 µM (active); in [6] it was greater than 46 µM. Further, the result in test [9], in test [17], in test [12], in test [13] and in test [14] was inactive.
With `O=C(O)/C=C\c1cnc[nH]1`, the activity change, negative = inhibition in [1] is 4.19% [at 38 µM]; in [3], 9.72% [at 38 µM]. The Potency result in test [2], in [7], in [8], in test [10] and in test [11] was “inactive” each time. For the same molecule, the activity, negative = inhibition in [4] is 3.14% [at 38 µM]. In addition, the Potency in [5] and in test [6] was greater than 46 µM in each case. Moreover, the outcome in test [9], in [17], in test [13] and in [14] was inactive.

For the origin of these results see PubChem BioAssay (NCATS).
